About 79,000 compounds went through this panel and 15% of them were active in at least one assay; those are over-represented in the sample as a whole. Values without a mark were called inactive. Activity calls are given as the source filed them. No stated cut-off is given here; in the data, active means growth inhibition above about 70%; inactive means the rest.

A short description of assay [1]: NCI Yeast Anticancer Drug Screen. Data for the rad50 strain (AID 155).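 Further: 0% = growth of vehicle-only cultures of the same strain.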 The note with it: S. cerevisiae rad50 strain growth inhibition; at 50.0 µM; stronger effect = higher value. An outline of the steps: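 Growth of the mutant yeast was measured after compound exposure and referenced to vehicle-treated cultures.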
Assay [2] in a line: NCI Yeast Anticancer Drug Screen. Data for the mec2-1 strain (AID 157). The conditions noted are these: S. cerevisiae mec2-1 strain, at 50.0 µM, stronger effect = higher value. Summed up:
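Mutant yeast (mec2-1) grown with compound; growth inhibition relative to vehicle control reported.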

The nature of assay [3]: NCI Yeast Anticancer Drug Screen. Data for the sgs1 mgt1 strain (AID 161).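 Further: 0% = growth of cultures given vehicle only.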 The note with it: S. cerevisiae sgs1 mgt1 strain, at 50.0 µM, stronger effect = higher value. Summed up:
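Yeast cells carrying a defined DNA-repair defect were exposed to test compounds. Growth inhibition was measured relative to vehicle-treated controls.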

Assay [4] can be described thus: NCI Yeast Anticancer Drug Screen. Data for the cln2 rad14 strain (AID 165).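 Further: 0% = growth equal to vehicle treated cultures.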 The note with it: S. cerevisiae cln2 rad14 strain, at 50.0 µM, stronger effect = higher value. Summed up:
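Readout is yeast growth inhibition versus vehicle-treated controls, using a strain with cln2 and rad14 alterations exposed to compound.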

A short description of assay [5]: NCI Yeast Anticancer Drug Screen. Data for the bub3 strain (AID 167). The note with it: S. cerevisiae bub3 mutant strain, at 50.0 µM, stronger effect = higher value. An outline of the steps: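 Whole-cell yeast assay. The mutant strain was incubated with compounds, and growth inhibition was determined by comparison with vehicle-treated cells.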
Assay [6] in a line: NCI Yeast Anticancer Drug Screen. Data for the mlh1 rad18 strain (AID 175). The conditions noted are these: S. cerevisiae mlh1 rad18 strain growth inhibition; at 50.0 µM; stronger effect = higher value. An outline of the steps: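 Genetically defined yeast (DNA repair-deficient) exposed to compounds; growth inhibition determined relative to vehicle.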

In the case of `CCCOC(=O)/C=C(\Cl)C(=O)OCCC`, the growth inhibition in assay [1] was -0.95%; in assay [2], 4.15%; in assay [3] it was 0.65%; in assay [4] it was -23.2%; in assay [5] it was -45.6%; in assay [6], -5.8%.

Take `CN(C)c1ccc2c(c1)C(O)c1ccccc1-2` (stereo not given): the growth inhibition is -7.3% in assay [1]; -6.55% in assay [2]; 1.1% in assay [3]; -0.65% in assay [4]; 19.4% in assay [5]; 0.7% in assay [6].

In the case of `CC(=O)NC(Cc1ccc(F)cc1)C(=O)O` (stereo not given), the growth inhibition in assay [1] is -1.75%; in assay [2], -7.85%; in assay [3] it was -18.1%; in assay [4], -19.7%; in assay [5] it was -27.6%; in assay [6], -17.9%.

Take `COC(=O)NC1C(=O)CCC(=O)C1C(N)=O` (stereo not given): the growth inhibition in assay [1] was -23.4%; in assay [2] it was -7.65%; in assay [3] it was -17.4%; in assay [4] it was -17.5%; in assay [5], -0.3%; in assay [6], -12.4%.

Regarding `CCN(CC)[Si](C)(C)C`, the growth inhibition in assay [1] is -24.1%; in assay [2], -0.2%; in assay [3] it was -9.25%; in assay [4], -6.65%; in assay [5], -21.8%; in assay [6] it was -24.4%.

Take `Brc1cccc(C2ON=C(c3ccccc3)N2C23CC4CC(CC(C4)C2)C3)c1` (stereo not given): the growth inhibition in assay [1] was 2.2%; in assay [2], -7.45%; in assay [3], -1.75%; in assay [4], -14.7%; in assay [5], -7.55%; in assay [6], -7.7%.

For the compound `COc1cc2oc3cc(=O)cc4oc(-c5ccccc5)cc(c2c2c1CCC(c1ccccc1)O2)c43` (stereo not given), the growth inhibition in assay [1] was 6.75%; in assay [2], 7.9%; in assay [3], -17.4%; in assay [4], 3.6%; in assay [5] it was -8.7%; in assay [6], -10.2%.

For `CCN(CC)C(=S)SCCO`, the growth inhibition is -4.3% in assay [1]; -11.2% in assay [2]; 6.15% in assay [3]; -9.7% in assay [4]; -3.5% in assay [5]; -1.65% in assay [6].

With `CC1(C)C(=O)CCC2(C)C(OC(=O)c3ccc(C(=O)O)cc3)CCCC12` (stereo not given), the growth inhibition in assay [1] is -2%; in assay [2], 37.5%; in assay [3] it was 30.1%; in assay [4] it was -15.4%; in assay [5], 20.2%; in assay [6], 18.4%.

Regarding `O=[N+]([O-])c1ccc(OCC#CCOc2ccc([N+](=O)[O-])c(C(F)(F)F)c2)cc1C(F)(F)F`, the growth inhibition in assay [1] was 31.4%; in assay [2], -13.6%; in assay [3], -0.2%; in assay [4] it was 4.65%; in assay [5], -2.3%; in assay [6], -3.75%.

`CC(C)C/C(CC(=O)CCC(=O)Nc1ccccc1[N+](=O)[O-])=N\NC(=O)c1cc2ccccc2cc1O`: the growth inhibition in assay [1] was 17.8%; in assay [2], 24.1%; in assay [3], -11.8%; in assay [4] it was 26.2%; in assay [5] it was 9.8%; in assay [6] it was 29.9%.

As for `O=C(O)C1=CN=C(C(=O)O)NN1`, the growth inhibition is -24.4% in assay [1]; -23.2% in assay [2]; -28.8% in assay [3]; 19.5% in assay [4]; -4.15% in assay [5]; -34.5% in assay [6].

Turning to `O=C(CCc1ccccc1CO)NCCc1ccccc1`, the growth inhibition was 52% in assay [1]; 20.9% in assay [2]; -18.1% in assay [3]; 7.8% in assay [4]; -34.1% in assay [5]; 3.85% in assay [6].

With `Cc1cc(OC(=O)Nc2cccc(Cl)c2C)ccc1[N+](=O)[O-]`, the growth inhibition in assay [1] was 1.35%; in assay [2], 53.4%; in assay [3] it was 25.6%; in assay [4], 3.95%; in assay [5] it was 48.9%; in assay [6], 1.7%.

Consider `COc1ccc2c(c1)CCc1cc(OC)ccc1/[N+]([O-])=[N+]\2[O-]`, for which the growth inhibition in assay [1] is -1.2%; in assay [2], 1.25%; in assay [3] it was 6.8%; in assay [4] it was -70.8%; in assay [5], -5.1%; in assay [6], 14.8%.

For `COC1(OC)C2(Cl)C(Cl)=C(Cl)C1(Cl)C1CCCCCC12` (stereo not given), the growth inhibition in assay [1] was -4.95%; in assay [2], 2.8%; in assay [3], 1.85%; in assay [4], -60.7%; in assay [5] it was -8.4%; in assay [6], 8.15%.

`CN(C)/C=N/NC(=O)c1ccccc1N`: the growth inhibition in assay [1] was -15%; in assay [2], -15.7%; in assay [3], -6.75%; in assay [4] it was -11.6%; in assay [5], 2.15%; in assay [6], 0.55%.

Take `O=C1C=C(NCCCCC2CCCCC2)c2ccccc2C1=O`: the growth inhibition was 11.8% in assay [1]; -3.25% in assay [2]; 0.15% in assay [3]; 11.2% in assay [4]; -9.3% in assay [5]; -4.6% in assay [6].

As to `Cc1ccc(NC(=O)Nc2ccc(C)cc2)cc1`, the growth inhibition in assay [1] was 0.7%; in assay [2], -14.9%; in assay [3], -12.8%; in assay [4] it was -9.25%; in assay [5] it was -2.3%; in assay [6] it was -18.1%.

`Cc1ccc(S(=O)c2ccccc2C(O)(C(F)(F)F)C(F)(F)F)cc1` (stereo not given): the growth inhibition in assay [1] is 76.2% (active); in assay [2], 75.8% (active); in assay [3] it was 74.6% (active); in assay [4], 59.6%; in assay [5], 52.1%; in assay [6] it was 75.7% (active).
